Reference: PubChem BioAssay (NCATS)
Inconclusive results are not listed. Unless noted, the call rests on the fitted dose curve; in most records, active means well fitted curve in either direction with a large enough effect (not every such curve was filed as active); inconclusive means small, poorly fitted or top-dose-only effect, or another doubt; inactive means flat fitted curve, though single readings scatter.

Legend:
[1] = AP1 Signaling Pathway (AID 357); conditions: ME-180 AP-1-bla reporter, EGF-induced, beta-lactamase ratio, 5 h; at 17.2 µM (top of the series) unless noted;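 further: ME-180 reporter cells stimulated with EGF at its EC50 level; on the % scale 0 is the no-effect control and ±100 the full control effect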
In short: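 AP-1-bla ME-180 cells, Opti-MEM + 0.5% dialyzed FBS, plated overnight 37 °C. Cpd titration + EC50 EGF, 5 h 37 °C. CCF4 2.5 h RT; ex 405, em 460/530 ratio → %activity, AC50.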

[2] = NFAT Signaling Pathway (AID 444); conditions: Jurkat NFAT-bla M1, carbachol, beta-lactamase ratio, 5 h; at 17.2 µM (top of the series) unless noted;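 further: carbachol stimulus at about its EC50 of 1 µM final; on the % scale 0 is the no-effect control and ±100 the full control effect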
In short: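 Jurkat cells with NFAT-driven β-lactamase reporter and co-expressed M1 receptor, stimulated with carbachol (final 1 uM, ~EC50), compound titration, 5 h at 37 °C. CCF4 loaded 1 h at RT; 460/530 nm ratio gave %activity and AC50.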

[3] = Stat Signaling Pathway (AID 446); conditions: ME-180 SIE beta-lactamase reporter, IL-6 stimulated, 5 h; at 17.2 µM (top of the series) unless noted;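 further: ME-180 cervical cancer cells given 40 pM IL-6 alongside compound; SIE-controlled beta-lactamase reporter measured as 460/530 nm FRET emission ratio; on the % scale 0 is the no-effect control and ±100 the full control effect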
In short: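 ME-180 SIE-bla cells; overnight plating; cpd + IL-6 40 pM, 5 h, 37 C; LiveBLAzer 2.5 h RT; 460/530 nm emission ratio. Normalized to 300 pM IL-6 and 125 nM JAK inhibitor controls.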

[4] = target: Glucocorticoid receptor (Homo sapiens) (UniProt P04150); experiment: GR-GFP Redistribution (AID 450;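 active means compounds whose dose series gives a full or clear partial fitted curve of increased nuclear translocation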; further: potency means the concentration at half of the fitted maximal effect)
Chain of Glucocorticoid receptor (Homo sapiens) (P04150 whole entry, looked up): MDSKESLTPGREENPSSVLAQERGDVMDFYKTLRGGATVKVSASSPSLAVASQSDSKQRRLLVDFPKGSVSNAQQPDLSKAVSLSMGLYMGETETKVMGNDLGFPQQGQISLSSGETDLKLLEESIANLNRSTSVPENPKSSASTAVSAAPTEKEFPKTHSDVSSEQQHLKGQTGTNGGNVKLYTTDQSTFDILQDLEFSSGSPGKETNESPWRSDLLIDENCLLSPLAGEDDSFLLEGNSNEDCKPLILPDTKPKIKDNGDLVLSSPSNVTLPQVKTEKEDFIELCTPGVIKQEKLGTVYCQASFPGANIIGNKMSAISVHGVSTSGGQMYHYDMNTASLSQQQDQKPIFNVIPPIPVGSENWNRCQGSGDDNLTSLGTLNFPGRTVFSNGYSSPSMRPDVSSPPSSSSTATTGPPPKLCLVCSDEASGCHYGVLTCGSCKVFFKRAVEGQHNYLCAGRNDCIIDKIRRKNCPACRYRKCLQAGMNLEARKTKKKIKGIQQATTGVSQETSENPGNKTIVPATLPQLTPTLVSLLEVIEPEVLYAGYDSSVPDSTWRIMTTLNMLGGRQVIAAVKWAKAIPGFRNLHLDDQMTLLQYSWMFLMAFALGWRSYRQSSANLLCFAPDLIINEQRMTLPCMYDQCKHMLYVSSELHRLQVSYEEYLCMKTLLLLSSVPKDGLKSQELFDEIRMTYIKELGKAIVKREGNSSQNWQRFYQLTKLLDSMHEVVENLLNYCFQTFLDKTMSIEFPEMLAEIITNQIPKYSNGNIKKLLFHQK

Cc1ccc(C2/C(=C(\O)c3ccc4c(c3)OCCO4)C(=O)C(=O)N2CCCN(C)C)o1 (centres undefined)
inactive: activity change, negative = inhibition [1] 1.54% | activity change, negative = inhibition [2] -21.4% | activity, negative = inhibition [3] -1.3% | Potency [4] > 20.6 µM

CN(C)CCNc1nc(-c2ccco2)c2c(c1C#N)CC(C)(C)OC2
inactive: activity change, negative = inhibition [1] 9.95% | activity change, negative = inhibition [2] -23% | activity, negative = inhibition [3] 12.9% | Potency [4] > 20.6 µM

CCCOc1cccc(-c2nnc(N)s2)c1
inactive: activity change, negative = inhibition [1] -15.9% | activity change, negative = inhibition [2] -11.9% | activity, negative = inhibition [3] -2.76% | Potency [4] > 20.6 µM

Cc1ccc2cc(CNC(C)C)c(=O)[nH]c2c1
inactive: activity change, negative = inhibition [1] 3.13% | activity change, negative = inhibition [2] -10.3% | activity, negative = inhibition [3] -4.43% | Potency [4] > 20.6 µM

CC(NC(=O)OCc1ccccc1)C(=O)OCN1C(=O)c2ccccc2C1=O (centres undefined)
inactive: activity change, negative = inhibition [1] -1.4% | activity change, negative = inhibition [2] -16.6% | activity, negative = inhibition [3] 13.6% | Potency [4] > 20.6 µM

COc1ccc(C2CC(C(F)(F)F)n3ncc(C(=O)NCC4CCCO4)c3N2)cc1OC (centres undefined)
inactive: activity change, negative = inhibition [1] -0.991% | activity change, negative = inhibition [2] 3.91% | activity, negative = inhibition [3] -0.435% | Potency [4] > 20.6 µM

COc1ccccc1N1CCN(CCOc2c(OC)cccc2OC)CC1
inactive: activity change, negative = inhibition [1] 12.4% | activity change, negative = inhibition [2] 12.8% | activity, negative = inhibition [3] 2.04% | Potency [4] > 20.6 µM

CCOC(=O)C1(c2nc(N)cs2)COC(=O)C1 (centres undefined)
inactive: activity change, negative = inhibition [1] 6.34% | activity change, negative = inhibition [2] -1.85% | activity, negative = inhibition [3] 2.25% | Potency [4] > 20.6 µM

CCc1nc2n[nH]c(N)c2c2c1CCCC2
inactive: activity change, negative = inhibition [1] -12.2% | activity change, negative = inhibition [2] 1.69% | activity, negative = inhibition [3] -2.34% | Potency [4] > 20.6 µM

Cc1cc(C)c(C#N)c(SCC(=O)NC2CC2)n1
inactive: activity change, negative = inhibition [1] 5.34% | activity change, negative = inhibition [2] -3.32% | activity, negative = inhibition [3] 8.05% | Potency [4] > 20.6 µM

N#CCCSc1nc(N2CCOCC2)c2c(c1C#N)CCCC2
inactive: activity change, negative = inhibition [1] -2.29% | activity change, negative = inhibition [2] 13.2% | activity, negative = inhibition [3] -12.4% | Potency [4] > 20.6 µM

CC1(C)Cc2c(C#N)c(SCc3nc4ccccc4[nH]3)nc(N3CCOCC3)c2CO1
inactive: activity change, negative = inhibition [1] -22.7% | activity change, negative = inhibition [2] 8.62% | activity, negative = inhibition [3] -16.1% | Potency [4] > 20.6 µM

CCOC(=O)C1CCN(c2ncnc3c2cnn3-c2ccc(OC)cc2)CC1
inactive: activity change, negative = inhibition [1] 4.62% | activity change, negative = inhibition [2] -5.45% | activity, negative = inhibition [3] 1.28% | Potency [4] > 20.6 µM

CCOC(=O)c1c(CN2CCN(CCO)CC2)n(C)c2cc(Br)c(OC)cc12
inactive: activity change, negative = inhibition [1] 19.8% | activity change, negative = inhibition [2] 29.2% | activity, negative = inhibition [3] -13.7% | Potency [4] > 20.6 µM

CN1CCN(c2nc(C(N)=O)cc(-c3ccccc3)n2)CC1
inactive: activity change, negative = inhibition [1] -1.1% | activity change, negative = inhibition [2] -3.4% | activity, negative = inhibition [3] 20.9% | Potency [4] > 20.6 µM

COc1cc(N2C(=O)CSC23C(=O)Nc2ccccc23)cc(OC)c1OC (centres undefined)
inactive: activity change, negative = inhibition [1] 14.9% | activity change, negative = inhibition [2] 18.9% | activity, negative = inhibition [3] -2.69% | Potency [4] > 20.6 µM

O=C(Oc1ccccc1)c1c(Cl)cccc1P(=O)(O)O
inactive: activity change, negative = inhibition [1] 7.32% | activity change, negative = inhibition [2] 2.02% | activity, negative = inhibition [3] 5.05% | Potency [4] > 20.6 µM

C=CCn1c(C2CC(=O)N(c3ccc(C)cc3)C2)nc2ccccc21 (centres undefined)
inactive: activity change, negative = inhibition [1] -0.041% | activity change, negative = inhibition [2] 5.1% | activity, negative = inhibition [3] 5.25% | Potency [4] > 20.6 µM

O=C(NCc1ccco1)c1ccc(=O)oc1
inactive: activity change, negative = inhibition [1] 13.8% | activity change, negative = inhibition [2] 6.96% | activity, negative = inhibition [3] -6.97% | Potency [4] > 20.6 µM

COc1ccc(OC)c(C(O)c2coc3ccc(O)c(CN4CCOCC4)c23)c1 (centres undefined)
inactive: activity change, negative = inhibition [1] 0.618% | activity change, negative = inhibition [2] -10.4% | activity, negative = inhibition [3] -5.12% | Potency [4] > 20.6 µM

CC(O)c1n(C)c(Cl)c[n+]1C (centres undefined)
inactive: activity change, negative = inhibition [1] 0.68% | activity change, negative = inhibition [2] -4.99% | activity, negative = inhibition [3] -4.96% | Potency [4] > 20.6 µM

Cn1cc(C(=O)NCN2CCCCC2)c2ccccc21
inactive: activity change, negative = inhibition [1] -2.91% | activity change, negative = inhibition [2] -0.662% | activity, negative = inhibition [3] 3.15% | Potency [4] > 20.6 µM

CCc1cc2c(=O)c(-c3cscn3)coc2cc1O
inactive: activity change, negative = inhibition [1] -3.15% | activity change, negative = inhibition [2] -8.09% | activity, negative = inhibition [3] -14.6% | Potency [4] > 20.6 µM

O=C(OCCN1CCOCC1)c1ccc(OCCN2CCOCC2)cc1
inactive: activity change, negative = inhibition [1] 1.65% | activity change, negative = inhibition [2] -7.8% | activity, negative = inhibition [3] -3.54% | Potency [4] > 20.6 µM

S=C(N=Nc1ccccc1)NNc1ccccc1
inactive: activity change, negative = inhibition [1] 7.8% | activity change, negative = inhibition [2] 14% | activity, negative = inhibition [3] -0.775% | Potency [4] > 20.6 µM

CCOC(=O)/C(C#N)=C1/SC(CCO)C(=O)N1c1ccccc1 (centres undefined)
inactive: activity change, negative = inhibition [1] -6.66% | activity change, negative = inhibition [2] 2.53% | activity, negative = inhibition [3] -3.36% | Potency [4] > 20.6 µM
